Pf growth 48h = P. falciparum growth inhibition at 48 hours (one generation); P. falciparum luciferase growth in erythrocytes, 48 h; Potency, µM (titrated, usually from 28.7 µM), without a hit: at the highest dose activity change, negative = inhibition, actives largely listed as inhibitors; 310,000 tested, 5.9% active
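Growth was read as firefly luciferase luminescence after a 48 h, 37 C, 5% CO2 exposure of compounds to reporter-bearing P. falciparum cultures (0.1% parasitemia, 2% hematocrit final) in Albumax-supplemented RPMI 1640.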
AmpC detergent = inhibitors of E. coli AmpC beta-lactamase with detergent. AID 485294. P00811. 370,000 tested, 0.041% active. Potency, µM (series often up to 114 µM), for inactives: at the top dose activity change, negative = inhibition, most hits filed as inhibitors. AmpC hydrolysis of nitrocefin, absorbance 480 nm, 0.01% Triton;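 further: 0% = no-compound wells and -100% = no-enzyme wells; nearly all actives have a fitted effect of over 25% in size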
Target sequence (P00811 whole entry, looked up): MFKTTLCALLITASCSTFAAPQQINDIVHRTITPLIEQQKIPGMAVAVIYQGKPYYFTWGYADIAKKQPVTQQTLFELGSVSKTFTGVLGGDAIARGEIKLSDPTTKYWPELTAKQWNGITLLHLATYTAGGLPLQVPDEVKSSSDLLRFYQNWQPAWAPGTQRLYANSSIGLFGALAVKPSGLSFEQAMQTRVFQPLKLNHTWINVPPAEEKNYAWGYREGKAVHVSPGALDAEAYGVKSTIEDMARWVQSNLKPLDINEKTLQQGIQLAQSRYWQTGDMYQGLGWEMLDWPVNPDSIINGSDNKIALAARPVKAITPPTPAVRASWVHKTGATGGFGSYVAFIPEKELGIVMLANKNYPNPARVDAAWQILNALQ
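20 mM phosphate pH 7.0 + 0.01% (detergent screen) or 0.0001% Triton X-100; 5.3 nM AmpC reagent; cpd preinc 15 min RT; nitrocefin (800 uM stock) to start; A480 q20 s × 4 min; Activity was normalised to no-enzyme and no-compound control wells.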
AMA1 RON2 block = inhibitors of Plasmodium falciparum AMA1-RON2 interaction; AlphaScreen AMA1-biotinylated RON2 peptide binding; 360,000 tested, 0.2% active; Potency, µM (series often up to 58.2 µM), for the others: at the highest dose activity change, negative = inhibition, actives largely listed as inhibitors; AID 720542;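 further: 0% = vehicle wells and -100% = peptide control; nearly all actives have a fitted effect of over 45% in size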
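AMA1 (3D7) with his tag at 25 nM final met compounds first, then biotinylated RON2 peptide at 25 nM; detection used donor plus acceptor beads, 10 µg/mL apiece, read by AlphaScreen after 30 min at room temperature.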
Pf growth 96h = inhibits malaria parasite growth, 96 h; P. falciparum luciferase reporter growth, 96 h; Potency, µM (doses to about 28.7 µM), for inactives: top-dose activity change, negative = inhibition, usual class: inhibitors; 320,000 tested, 6.9% active; AID 504834
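Erythrocytes infected with luciferase-expressing P. falciparum were dispensed at 2% hematocrit and 0.05% parasitemia (final), then incubated with compounds 96 hours at 37 C in 5% CO2. Luminescence after detection reagent addition reported growth.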
AmpC inh no detg = inhibitors of E. coli AmpC beta-lactamase without detergent | Potency, µM (titrated, usually from 57.1 µM), for inactives: at the highest dose activity change, negative = inhibition, actives largely listed as inhibitors | 330,000 tested, 0.52% active | AID 485341 | AmpC nitrocefin hydrolysis, absorbance 480 nm, 0.0001% Triton | P00811;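 further: plate controls were no compound for no effect and no enzyme for full effect; nearly all actives have a fitted effect of over 20% in size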
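20 mM phosphate pH 7.0 + 0.01% (detergent screen) or 0.0001% Triton X-100; 5.3 nM AmpC reagent; cpd preinc 15 min RT; nitrocefin (800 uM stock) to start; A480 q20 s × 4 min; Activity was normalised to no-enzyme and no-compound control wells.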
HCV inh = inhibitors of hepatitis C virus infection. Potency, µM (highest dose often 41.8 µM), inactives show at the highest dose activity change, negative = inhibition, actives largely listed as inhibitors. Huh7.5.1 HCVcc-Cre infection, luciferase reporter, 44 h. 340,000 tested, 3.4% active. AID 651820
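After 44 h co-culture of compound, cells and HCVcc-Cre (~0.5 moi), substrate is added for 15 min at room temperature and luciferase measured over 15 sec. Cells were seeded at 1,000/well and pre-cultured 4 h.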
The depositor's hits bear a star; ? = inconclusive; / = no result given; [ ] = remark or other dose. A selection: hits, their analogues and other compounds. The true share with any hit is near 11%. The call rests on the fitted dose curve; in most records, active means well fitted curve in the direction sought with a large enough effect; inconclusive means small, poorly fitted or top-dose-only effect, or another doubt; inactive means no such curve, though single readings can be large; an effect the other way counts as inactive or inconclusive. Unless noted, on the % scale 0 is the no-effect control and ±100 the full control effect; potency means the concentration at half of the fitted maximal effect.

SMILES | Pf growth 48h | AmpC detergent | AMA1 RON2 block | Pf growth 96h | AmpC inh no detg | HCV inh
CC1CCN(C(C)C(=O)Nc2cc(S(=O)(=O)N3CCCCC3)ccc2Cl)CC1 (stereo unspecified) | 11.7µM* | -0.5% | -2.2%[11.6 µM] | 9.28µM* | -15.3% | 15.8µM*
Cc1sc(-n2cccc2)c(C(C)NC(=O)Nc2ccccc2Cl)c1C (stereo unspecified) | / | 19.5% | / | / | / | /
COc1ccc(NC(=O)N2CCOc3ccc(Cl)cc32)cc1 | / | -5.7% | / | / | / | /
CCc1ccc(NC(=O)Cn2c(=O)n(CCCC(=O)NCc3ccccc3OC)c(=O)c3ccccc32)cc1 | / | -4.7% | / | / | / | /
COc1ccc(Cn2c(C)nc3c(c(=O)c4ccccc4n3C)c2=O)cc1 | ? | 4.2% | 2.7% | ? | -15.8% | 1.4%
Cc1ccc(CN(c2ccc(C(=O)N3CCc4ccccc4C3)cc2)S(C)(=O)=O)cc1 | -28.5% | 1.1% | -11.6% | / | 135.4% | 10µM*
Cn1c(SCc2cccc(C#N)c2)nc2ccccc2c1=O | 10.4µM* | ? | 9.5% | 68.8% | -17.9% | 31.6µM*
O=C(O)c1ccc(COc2ccccc2/C=C2\NC(=O)N(Cc3ccccc3)C2=O)cc1 | ? | -8.2% | -2.2% | ? | -23.8% | -3.3%
CCOC(=O)N1CCN(C(=O)C(=O)c2cn(CC(=O)N3CCCCCC3)c3ccccc23)CC1 | 11.7µM* | 1.3% | -19.8% | 11.7µM* | 127.9% | 5.0%
Cc1ccc(N2CSC3=C(C#N)C(c4cccs4)CC(=O)N3C2)cc1 (stereo unspecified) | / | ? | 94.8% | 14.7µM* | -48.6% | -14.3%
O=S(=O)(N/N=C/c1ccc(N2CCOCC2)cc1)c1ccc(Br)cc1 | 2.5% | ? | -0.6% | 12.1% | 11.2µM* | 5.7%
CC1CCC2C(=O)N(c3cccc(C(=O)Nc4ccc(F)cc4)c3)C(=O)C2C1 (stereo unspecified) | -24.1% | ? | -5.4% | 15.9% | -11.6% | 1.0%
COC(=O)c1ccc(N)c(N=CC2=C(O)CC(C)(C)CC2=O)c1 | 24.5% | ? | 73.3% | 62.1% | -36.0% | 20.1%
CNC(=O)C[C@@H](N)C(=O)N[C@@H](C(=O)N[C@@H]1C(=O)N2[C@@H]1SC(C)(C)[C@@H]2C(=O)O)c1ccc(O)cc1 | 3.8% | / | / | ? | / | /
Clc1ccc(Oc2nc3ccccc3n3cccc23)cc1 | 16.0% | -4.1% | 5.4% | 58.0% | -16.6% | ?
Cc1oc(-c2ccccc2Cl)nc1CS(=O)(=O)CC(=O)NC(C)CCc1ccccc1 (stereo unspecified) | / | 3.0% | / | / | / | /
COc1ccc(C2CC(c3ccccc3)=NN2c2ccc(S(N)(=O)=O)cc2)cc1 (stereo unspecified) | 13.1µM* | -2.2% | -1.9% | ? | -23.3% | ?
COc1ccccc1NC(=O)C1=C(C)NC(SCC(=O)c2ccccc2)=C(C#N)C1c1ccco1 (stereo unspecified) | 9.28µM* | ? | -10.8% | / | ? | 7.94µM*
C=C[C@H]1CN2CC[C@H]1C[C@H]2[C@H](O)c1ccnc2ccccc12 | 0.147µM* | ? | -4.7% | ? | -32.2% | -28.9%
COc1ccc(CNC(=O)CCCCCn2c(=O)[nH]c3ccccc3c2=O)cc1 | / | 8.4% | / | / | / | /
COc1ccc(/C=N/N(C)C2=NS(=O)(=O)c3ccccc32)cc1 | / | -10.6% | -16.9% | 11.7µM* | -16.3% | -17.5%
COc1ccc(NC(=S)N2CCN(C(c3ccccc3)c3ccccc3)CC2)cc1OC | -15.5% | -7.9% | -19.0% | ? | 128.1% | -24.0%
CCN(CC)S(=O)(=O)c1cccc(C(=O)Nc2ccc(S(=O)(=O)NC3=NCCCCC3)cc2)c1 | ? | -8.2% | -2.9% | 6.57µM* | -11.0% | 5.6%
CCCCN(Cc1cc2cc(C)ccc2[nH]c1=O)C(=O)c1cccc(Cl)c1 | / | 13.2% | / | / | / | /
CCCc1cc(=O)[nH]c(SCC(=O)NCc2ccc3c(c2)OCO3)n1 | 3.6% | 3.8% | -3.9% | 11.7µM* | -11.7% | 22.6%
SMILES | Pf growth 48h | AmpC detergent | AMA1 RON2 block | Pf growth 96h | AmpC inh no detg | HCV inh
CC1(C)CC2CC(C)(CN2c2ncnc3ccccc23)C1 (stereo unspecified) | ? | 0.2% | 4.3% | ? | 1.1% | 11.2µM*
CSc1ncc(C(=O)Nc2cccc(C)c2C)c(-c2ccccc2)n1 | / | 19.4% | / | / | / | /
COc1ccc(Cc2nc3c4c(ncn3n2)Oc2c(ccc3ccccc23)C4c2ccc(OC)c(OC)c2)cc1 (stereo unspecified) | 2.62µM* | -9.2% | 10.3%[2.32 µM] | 1.85µM* | -5.7% | ?
Cc1cc(C(=O)Nc2ccc(Cl)cc2)n(-c2ccccc2)n1 | 20.7% | 0.9% | -13.1% | ? | 6.6% | -2.0%
COc1ccc(Cl)cc1NC(=O)c1cnc2sc(N3CCOCC3)nn2c1=O | / | -1.3% | / | / | / | /
CCOc1cc(C(=O)Nc2ccncc2)cc(OCC)c1OCC | 5.22µM* | -4.7% | 8.3% | ? | 1.5% | ?
Cc1sc(NC(=O)c2ccco2)c(CN2CCN(c3ccccn3)CC2)c1C | 9.28µM* | -2.3% | -4.6% | 8.1% | 26.3% | ?
Cc1cc(NC(=O)CSc2nnc(-c3c[nH]c4ccccc34)n2-c2ccc(F)cc2)no1 | 26.6% | 1.2% | 1.8% | 24.1% | -14.4% | ?
CCOP(=O)(OCC)c1nc(-c2cccc3ccccc23)oc1NCc1ccc(OC)cc1 | ? | 9.1% | 60.1% | 13.1µM* | 87.2% | ?
COc1ccc2c(CCNC(=O)CN3C(=O)c4ccccc4C3=O)c[nH]c2c1 | -3.9% | 0.1% | 1.7% | 18.3% | -36.1% | 6.2%
COc1cc(C(=O)n2nc(-c3ccco3)nc2NCc2ccc(Cl)cc2)cc(OC)c1OC | / | 13.4% | / | / | / | /
O=C(CSCC(=O)N1CCN(c2ccccc2)CC1)Nc1nc(-c2ccc(Cl)s2)cs1 | ? | -9.5% | -19.4% | ? | -20.8% | 6.31µM*
COc1ccccc1N1CCN(c2nc(-c3ccccc3)cc(C(F)(F)F)n2)CC1 | 6.3% | 4.4% | 4.8% | ? | -9.5% | ?
CCCOc1ccc(CCCN=C(N)N)cc1Cl | ? | 2.3% | 19.7% | -12.3% | -5.7% | 8.91µM*
COCCOc1ccc(C(F)(F)F)cc1NC(=O)COC(=O)c1cc([N+](=O)[O-])ccc1N1CCOCC1 | ? | 6.6% | -0.5% | 9.28µM* | 116.8% | ?
O=C(CCN1CCc2ccccc2C1)c1ccc2c(c1)OCCO2 | 12.8% | -2.2% | -7.3% | ? | 14.2% | 10µM*
CN(CC(O)COCc1ccccc1F)C1CCCCC1 (stereo unspecified) | 21.8% | 9.1% | 0.0% | -6.4% | -9.3% | 4.3%
O=C(COc1ccccc1Cl)Nc1ccc(N2CCN(C(=O)c3ccccc3)CC2)cc1 | ? | 3.6% | -24.7% | 11.2% | 59.4% | 5.01µM*
O=[N+]([O-])c1ccc(N2CCN(S(=O)(=O)c3ccc(Cl)cc3)CC2)cc1NCc1cccnc1 | 7.38µM* | -7.2% | -14.9% | ? | -18.7% | 2.8%
CCCCn1nc(NC(=O)c2cccs2)c2cc3cc(OC)ccc3nc21 | ? | -3.7% | 134.8% | / | -18.4% | 10µM*
COc1ccc(CN(C(=O)Cc2coc3ccc(C)cc23)C2CCS(=O)(=O)C2)cc1 (stereo unspecified) | / | 1.5% | / | / | / | /

Source: PubChem
